# Measured values: the supplement of paper PMC6555819
# System: PPARg:RXRa 30nM:10nM, anti-RXR (NR concentration 30 nM, RXRa partner concentration 10 nM)
# Assay: PBM binding z-score (relative to random genomic background probes); higher = stronger binding; sequences stand for … in GC…GCGATTGACAGCGTAGAATGAAGG
# How it was run: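 Probes were double-stranded and carried 34-nt variable regions with direct-repeat seeds, single-nucleotide variants, half-site ablations and random human genomic background sequences, printed on custom Agilent 4×180K protein-binding microarrays. Arrays were incubated 1 h with ligand-free nuclear receptor dimers in PBS pH 7.4, 2% milk, 0.02% Triton X-100, 1 mM DTT, 0.2 mg/mL BSA and 0.4 mg/ml salmon testes DNA. Antibodies against each partner (one per run) detected binding, and scanned fluorescence was regression-normalized. Binding z-scores use the random background probes as reference.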
row,Sequence,PBM binding z-score
1,TCAAGTTGGTCAAAGGTCACACACTCGAAATGCG,10
2,ACTAGCAGGCCAAGGATCACTCAAGATTAGTCCG,1.33
3,ACTTACGGGTCAGCGAGGTTATAGCACGCGTATA,1.13
4,TCTATCAGTTGATTAGGGCAACCGAAACAGCGGA,3.34
5,CCTTACGGGTCACTCCAGGTTATGGCATCGGAGT,0.907
6,CCTTACGGGTCAAGGTTACAGCACGGGTGGTACG,2.14
7,CGTCCAAGGTCAAGGTCAGTGACAGAGACTCGAA,2.85
8,ATCTCTAGGGAAAGTTCAGTGAAAGATCGATAGA,0.725
9,ACAGACAGGTGATGAAGGTAACCCAGGCTATCAT,0.126
10,TCATATAGGTAAATGCGAGGTGAAAGTCCGATCT,4.02
11,CAAACTAGGTCACAGAGGTCAAAGGCCGTGCGTA,7.41
12,CCTAGTTGGTGAGGAGGTCACACACCGGATATGA,1.4
13,CCTGCTAGGTCATGGTCAGCTAATCTACAGTATG,0.934
14,ATATGTAAGTTACATCCGGGTCATTCAGGCTATG,0.868
15,TCTTGTAGATCAGCAGGTTAAGACAGCTGGCCAA,2.57
16,TCTGCTAGGTCATTTGGTCAGCTAACGAGCTGCC,1.64
17,CCTACTGGGCCACGAAAGGTCAGTGATTCAGTGA,1.03
18,CCTACTGGGCCAAGGTCATTTATCAGTCAAAGCA,1.69
19,ATATGTAGGTTACATCCGGGTCCTTCAGGCTATG,2
20,AGAATGAGGTTATACGTAGATTAGGGAAGAAAGT,0.937
21,CCTAGTTGGTCAAGGTCAGACACGCTATAGGTAC,0.813
22,TGATTGAGGTTAAAGATCAGGGAACGTGGCGTCG,4.22
